Hits are enriched below; roughly 19% of the tested compounds scored in any of these assays.
TDP1 block = qHTS Assay for Inhibitors of Tyrosyl-DNA Phosphodiesterase (TDP1); recombinant TDP1, AlphaScreen DNA substrate cleavage; Potency, µM (top dose mostly 130 µM), usual class: inhibitors; 0.28% of 350,000 active; AID 485290, 2010; further: nearly all actives have a fitted effect of over 40% in size
Target sequence (Q9NUW8 whole entry, looked up): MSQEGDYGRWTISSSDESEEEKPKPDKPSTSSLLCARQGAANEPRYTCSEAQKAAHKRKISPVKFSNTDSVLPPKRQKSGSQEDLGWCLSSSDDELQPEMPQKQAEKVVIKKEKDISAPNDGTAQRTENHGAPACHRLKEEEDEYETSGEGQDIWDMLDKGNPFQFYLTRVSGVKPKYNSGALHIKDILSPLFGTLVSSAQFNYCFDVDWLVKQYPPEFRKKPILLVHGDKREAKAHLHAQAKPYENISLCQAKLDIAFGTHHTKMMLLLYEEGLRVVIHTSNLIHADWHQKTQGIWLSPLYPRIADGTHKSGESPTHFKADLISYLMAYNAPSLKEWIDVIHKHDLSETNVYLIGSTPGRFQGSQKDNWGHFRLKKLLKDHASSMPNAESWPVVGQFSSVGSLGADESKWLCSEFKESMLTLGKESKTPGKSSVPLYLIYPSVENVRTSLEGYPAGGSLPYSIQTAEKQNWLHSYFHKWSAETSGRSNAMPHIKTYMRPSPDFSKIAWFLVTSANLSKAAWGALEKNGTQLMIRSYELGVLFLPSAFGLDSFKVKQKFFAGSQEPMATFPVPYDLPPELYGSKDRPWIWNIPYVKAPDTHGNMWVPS
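Here, a 5' biotin and 3' phosphotyrosine-FITC DNA oligonucleotide reports Tdp1 activity: intact substrate bridges AlphaScreen beads, while cleavage leaves a 3' phosphate and drops signal. All incubations at room temperature.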
DT40 TDP1 CPT = qHTS for Inhibitors of human tyrosyl-DNA phosphodiesterase 1 (TDP1): qHTS in cells in presence of CPT; chicken DT40 Tdp1-/-;hTDP1 cells + 20 nM CPT, ATP luminescence, 48 h; Potency, µM (doses to about 46.2 µM), most hits filed as inhibitors; 12% of 420,000 active; further: nearly all actives have a fitted effect of over 55% in size
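Chicken DT40 Tdp1-/- cells stably complemented with human TDP1 were seeded at 400 cells/well in medium containing 20 nM camptothecin, exposed to pin-transferred compounds, and grown at 37 °C for at least 48 hr. Viability was read as ATP luminescence.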
HepG2 viability = qHTS for Inhibitors of TGF-b: Cytotox Counterscreen; HepG2 CAGA-GFP viability, ATP luminescence, 18 h; Potency, µM (top dose mostly 46.1 µM), hits mostly cytotoxic; 0.76% of 410,000 active; AID 588856, 2011
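HepG2 CAGA-GFP cells (1000/well, DMEM with 1% FBS) received compound, then TGF-beta at 500 pg/mL final, and were incubated 18 hours at 37 degrees C. Viability was read by CellTiter-Glo luminescence. Media-only wells were set as complete cell-killing and DMSO as no toxicity.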
TDP1 cell noCPT = qHTS for Inhibitors of human tyrosyl-DNA phosphodiesterase 1 (TDP1): qHTS in cells in absence of CPT; 15% of 420,000 active; Potency, µM (titrated, usually from 46.2 µM), hits mostly inhibitors; DT40 Tdp1-/- hTDP1 cells, no CPT, ATP luminescence, 48 h; further: nearly all actives have a fitted effect of over 55% in size
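No-CPT arm: Tdp1-/-;hTDP1 DT40 cells (400/well) plus compounds, incubated ≥48 hr at 37 °C. Readout CellTiter-Glo luminescence.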
TGFb SMAD3 inh = qHTS for Inhibitors of TGF-b; Potency, µM (highest dose often 46.1 µM), hits mostly inhibitors; 1.2% of 410,000 active; HepG2 CAGA-GFP TGF-b/SMAD3 reporter, GFP fluorescence, 18 h; TGF-beta stimulated, 500 pg/mL final; further: nearly all actives have a fitted effect of over 65% in size
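HEPG2 CAGA-GFP cells (1000/well, DMEM with 1% FBS) were pre-incubated 2 h at 37 degrees C, given compound by pin tool, then stimulated with TGF-beta at 500 pg/mL final for 18 h before per-cell GFP fluorescence imaging.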
IL-1B inflam inh = qHTS for Inhibitors of Inflammasome Signaling: IL-1-beta AlphaLISA Primary Screen. THP-1 LPS/ATP IL-1B secretion, AlphaLISA, 16 h; active compounds read low. activity change, % at 57.5 µM. 4.7% of 360,000 active. AID 743279, 2014; in the data active means activity change below about -50%; inconclusive means mostly about -30% to -49%
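Secreted IL-1B measured by AlphaLISA bead assay after 16 h compound exposure of THP-1 cells; compounds (final up to 57.5 uM) added 1 h before LPS (250 ng/mL) and ATP (1.25 mM) stimulation; lower signal means less secretion.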
A number is an active result; [ ] = dose if it differs, or a comment. Unless noted, the call rests on the fitted dose curve; in most records, active means well fitted curve in the direction sought with a large enough effect; inconclusive means small, poorly fitted or top-dose-only effect, or another doubt; inactive means no such curve, though single readings can be large; an effect the other way counts as inactive or inconclusive.

For NNc1nnc2c3cc(F)ccc3n(CCc3ccccc3)c2n1 the results were DT40 TDP1 CPT inconclusive, HepG2 viability inactive, TDP1 cell noCPT 16µM, TGFb SMAD3 inh inactive and IL-1B inflam inh inactive.
`COC1=C[C@@H](C)C2CC3OC(=O)C[C@H]4C(C)=C(OC)C(=O)C([C@@]2(C)C1=O)[C@@]34C` (some centres not stated) gave TDP1 block inactive, DT40 TDP1 CPT inactive[9.04 µM] and TDP1 cell noCPT inactive[9.04 µM].
CCn1c(N2CCN(C(=S)NCCc3ccccc3)CC2)nc2ccccc21 was read as TDP1 block inactive, DT40 TDP1 CPT inconclusive, HepG2 viability inactive, TDP1 cell noCPT 25.9µM, TGFb SMAD3 inh inactive and IL-1B inflam inh inconclusive.
For CCOC(=O)c1c(C)[nH]c(C)c1S(=O)(=O)N1CCCC(C(=O)N2CCN(c3ccc(Cl)cc3)CC2)C1 (configuration not stated) the results were TDP1 block inactive, DT40 TDP1 CPT 16µM, HepG2 viability inactive, TDP1 cell noCPT inconclusive and TGFb SMAD3 inh inconclusive.
CC1(CO)COC2(OC1)C(=O)Nc1ccccc12 (configuration not stated) was read as TDP1 block inactive, DT40 TDP1 CPT inactive, HepG2 viability inactive, TDP1 cell noCPT inactive, TGFb SMAD3 inh inactive and IL-1B inflam inh inactive.
`Cc1ccc(NC(=O)C2CCN(c3nnc(C)c4c(C)n(-c5ccccc5)nc34)CC2)cc1Cl` gave TDP1 block inactive, DT40 TDP1 CPT inactive, HepG2 viability inactive, TDP1 cell noCPT inconclusive and TGFb SMAD3 inh inconclusive.
CSc1ccc(/C=C/C(=O)c2ccc(NC(C)=O)cc2)cc1 was read as TDP1 block inactive, DT40 TDP1 CPT 16µM, HepG2 viability inactive, TDP1 cell noCPT 21µM, TGFb SMAD3 inh inactive and IL-1B inflam inh inconclusive.
CCOC(=O)N1CCN(Cc2nc3ccc([N+](=O)[O-])cc3c(=O)n2-c2ccccc2F)CC1 was read as DT40 TDP1 CPT inconclusive, HepG2 viability inactive, TDP1 cell noCPT 23µM, TGFb SMAD3 inh inactive and IL-1B inflam inh inactive.
`CCN(CC)S(=O)(=O)c1ccc2c(c1)c(=O)c(C(=O)N1CCN(c3cc(Cl)ccc3C)CC1)cn2C` gave TDP1 block inactive, DT40 TDP1 CPT 16µM, HepG2 viability inactive, TDP1 cell noCPT inconclusive and TGFb SMAD3 inh inactive.
Screening COc1ccc(C(C)(O)c2nc(-c3ccc(Cl)cc3)cs2)cc1 (configuration not stated) returned DT40 TDP1 CPT inconclusive, HepG2 viability inactive, TDP1 cell noCPT inconclusive, TGFb SMAD3 inh inactive and IL-1B inflam inh inactive.
Cn1c(=O)c2c(-c3cccc(Br)c3)n(C(C)(C)CO)cc2n(C)c1=O was read as TDP1 block inactive, DT40 TDP1 CPT inconclusive, HepG2 viability inactive, TDP1 cell noCPT inconclusive and TGFb SMAD3 inh inactive.
O=C(NCCC1CCCCN1S(=O)(=O)c1ccc(F)cc1)C(=O)Nc1ccccc1F (configuration not stated) was read as TDP1 block inactive, DT40 TDP1 CPT inconclusive, HepG2 viability inactive, TDP1 cell noCPT 26µM, TGFb SMAD3 inh inactive and IL-1B inflam inh inactive.
For O=C(c1ccc(S(=O)(=O)N2CCOCC2)cc1)N1CCN(S(=O)(=O)c2ccc(Cl)s2)CC1 the results were TDP1 block inactive, DT40 TDP1 CPT inconclusive, HepG2 viability inactive, TDP1 cell noCPT 16µM, TGFb SMAD3 inh inactive and IL-1B inflam inh inactive.
COc1ccc(/C=C2\SC(=S)N(CCC(=O)N3CCOCC3)C2=O)cc1 was read as TDP1 block inactive, DT40 TDP1 CPT inconclusive, HepG2 viability inactive, TDP1 cell noCPT inconclusive, TGFb SMAD3 inh inactive and IL-1B inflam inh -66.5.
For O=C(Nc1cccc(Cl)c1)c1ccc2c(c1)CCN2S(=O)(=O)c1ccccc1 the results were TDP1 block inactive, DT40 TDP1 CPT 13µM, HepG2 viability inactive, TDP1 cell noCPT 21µM and TGFb SMAD3 inh inactive.
Cc1ccc2cc(C3CC(c4ccco4)=NN3C(=O)CCC(=O)O)c(Cl)nc2c1 (configuration not stated) was read as TDP1 block inactive, DT40 TDP1 CPT inconclusive, HepG2 viability inactive, TDP1 cell noCPT 16µM, TGFb SMAD3 inh inactive and IL-1B inflam inh inactive.
For c1ccc(-c2csc3ncnc(N4CCN(Cc5ccc6c(c5)OCO6)CC4)c23)cc1 the results were DT40 TDP1 CPT 16µM, HepG2 viability inactive, TDP1 cell noCPT 7.3µM, TGFb SMAD3 inh inactive and IL-1B inflam inh inactive.
COc1cccc(N(CC(=O)NCCSCc2ccco2)S(=O)(=O)c2ccccc2)c1 was read as DT40 TDP1 CPT inactive, HepG2 viability inactive, TDP1 cell noCPT inconclusive, TGFb SMAD3 inh inactive and IL-1B inflam inh inactive.
CCOc1ccc(NC(=O)CSC2=Nc3ccccc3C3=NC(CCC(=O)NCc4ccco4)C(=O)N23)cc1 (configuration not stated) was read as TDP1 block inactive, DT40 TDP1 CPT inconclusive, HepG2 viability inactive, TDP1 cell noCPT inconclusive and TGFb SMAD3 inh inactive.
CC(=O)OCC1C2CC[C@H]3C(OCc4ccc(F)cc4C(F)(F)F)OC[C@]4(C)[C@H]3C2=C(CN4C(=O)OC(C)(C)C)[C@H](C)C1COC(C)=O (some centres not stated) was read as TDP1 block inactive.
Screening CC(=O)NC(CC(=O)OCC(=O)NCCc1ccccc1)c1ccccc1 (configuration not stated) returned TDP1 block inactive[0.505 µM], DT40 TDP1 CPT inactive, HepG2 viability inactive, TDP1 cell noCPT inactive, TGFb SMAD3 inh inconclusive and IL-1B inflam inh inactive.
`CC(C)NC(=O)C1CCCN(S(=O)(=O)c2cccc3nonc23)C1` (configuration not stated) gave TDP1 block inactive, DT40 TDP1 CPT inactive, HepG2 viability inactive, TDP1 cell noCPT inactive, TGFb SMAD3 inh inactive and IL-1B inflam inh inactive.
For CCCn1nc(C(=O)N2CC(=O)Nc3ccccc32)c2ccccc2c1=O the results were TDP1 block inactive, DT40 TDP1 CPT 21µM, HepG2 viability inactive, TDP1 cell noCPT 15µM, TGFb SMAD3 inh inactive and IL-1B inflam inh inactive.
For Cc1ccc(C)c(NC2=C(Cl)C(=O)OC2OC(=O)c2ccco2)c1 (configuration not stated) the results were TDP1 block inactive, DT40 TDP1 CPT 23µM, HepG2 viability inactive, TDP1 cell noCPT 23µM, TGFb SMAD3 inh inactive and IL-1B inflam inh -90.
Screening CC(C)(C)N(Cc1ccccc1)C(=O)COC(=O)c1ccc(N2CCCC2=O)cc1 returned TDP1 block inactive, DT40 TDP1 CPT inconclusive, HepG2 viability inactive, TDP1 cell noCPT 16.4µM, TGFb SMAD3 inh inactive and IL-1B inflam inh inactive.
Screening O=C(Nc1ccc(F)cc1F)c1ccccc1NC(=O)C1CC=CCC1C(=O)O (configuration not stated) returned TDP1 block inactive, DT40 TDP1 CPT inconclusive, HepG2 viability inactive, TDP1 cell noCPT inconclusive, TGFb SMAD3 inh inactive and IL-1B inflam inh inactive.
For O=C(NC1=NCCS1)c1cc(-c2cccc(Br)c2)nc2ccccc12 the results were TDP1 block inactive, DT40 TDP1 CPT inactive, HepG2 viability inactive, TDP1 cell noCPT inconclusive, TGFb SMAD3 inh inactive and IL-1B inflam inh inconclusive.
Screening O=C(Cc1ccccc1)NNc1c2ccccc2nc2ccccc12 returned TDP1 block inactive, DT40 TDP1 CPT 21µM, HepG2 viability inactive, TDP1 cell noCPT inconclusive, TGFb SMAD3 inh inactive and IL-1B inflam inh inactive.
For CS(=O)(=O)c1ccc(C(=O)Nc2nc(-c3ccco3)c(-c3ccco3)s2)cc1 the results were TDP1 block inactive, DT40 TDP1 CPT inconclusive, HepG2 viability inactive, TDP1 cell noCPT 20.6µM, TGFb SMAD3 inh inactive and IL-1B inflam inh inconclusive.
COc1cccc(CNc2nc3cc(-c4cccc(Cl)c4)sc3c(=O)n2C)c1OC was read as DT40 TDP1 CPT inconclusive, HepG2 viability inactive, TDP1 cell noCPT inconclusive, TGFb SMAD3 inh inconclusive and IL-1B inflam inh inactive.

Bioassay records (PubChem)
